The source of these data is ChEMBL document CHEMBL3433997, “St. Jude Leishmania screening dataset” (2016).

Holding throughout (type): functional
In assay [1] the target is Solute carrier family 2, facilitated glucose transporter member 1 (Homo sapiens) (UniProt P11166). Briefly: ST_JUDE_LEISH: Cytotoxicity at 2uM final concentration against transgenic Leishmania Mexicana promastigotes LmGLUT1 that are glucose transport deficient and complemented with the human glucose transporter GLUT1. Activity is measured by DNA content using SYBR green in vitro.

The target of assay [2] is Hexose transporter 1 (Plasmodium falciparum) (UniProt O97467). The experiment in a line: ST_JUDE_LEISH: Cytotoxicity at 2uM final concentration against transgenic Leishmania Mexicana promastigotes LmPfHT that are glucose transport deficient and complemented with the Plasmodium falciparum hexose transporter. Activity is measured by DNA content using SYBR green in vitro.

Assay [3] concerns the target Glucose transporter (Leishmania mexicana) (UniProt O61059). Briefly: ST_JUDE_LEISH: Cytotoxicity at 2uM final concentration against transgenic Leishmania Mexicana promastigotes LmGT2 that are glucose transport deficient and complemented with the L. Mexicana glucose transporter 2. Activity is measured by DNA content using SYBR green in vitro.

Chain of Solute carrier family 2, facilitated glucose transporter member 1 (Homo sapiens) (P11166 whole entry): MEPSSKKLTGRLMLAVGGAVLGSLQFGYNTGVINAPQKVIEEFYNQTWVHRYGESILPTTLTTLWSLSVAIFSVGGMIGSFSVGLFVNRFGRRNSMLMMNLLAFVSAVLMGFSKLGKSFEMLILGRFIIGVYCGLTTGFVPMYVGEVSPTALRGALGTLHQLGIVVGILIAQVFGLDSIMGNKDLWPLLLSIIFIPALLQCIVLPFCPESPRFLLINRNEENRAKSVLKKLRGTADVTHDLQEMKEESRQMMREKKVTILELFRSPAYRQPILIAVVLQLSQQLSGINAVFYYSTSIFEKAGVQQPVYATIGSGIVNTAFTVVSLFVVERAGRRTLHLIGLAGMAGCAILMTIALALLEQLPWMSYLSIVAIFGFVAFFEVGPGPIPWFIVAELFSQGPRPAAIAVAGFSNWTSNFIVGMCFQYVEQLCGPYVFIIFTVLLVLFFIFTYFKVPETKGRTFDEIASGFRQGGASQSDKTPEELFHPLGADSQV

For `NC(=O)N1CCN(Cc2ccc(Br)cc2)CC1`, the inhibition (commonly the relative decrease from the control value, in per cent) was found to be 0.39% in assay [1], 1.05% in assay [2] and 1% in assay [3].

As to `CCCc1cc(=O)[nH]c(-n2nc(C)cc2NC(=O)c2cc3ccccc3o2)n1`, the inhibition in assay [1] is 12.6%; in assay [2], 13.1%; in assay [3], 4.77%.

On to `Cc1ccc(NC(=O)c2ccc(N3CCC(c4ccccc4C)CC3)nc2)cc1`, for which the inhibition in assay [1] is 11.9%; in assay [2] it was 9.58%; in assay [3], 8.1%.

For `CC(C)c1sc(N2CCN(C)CC2)nc1C(=O)Nc1ccc(F)cc1C(F)(F)F`, the inhibition in assay [1] stood at 5.47%; in assay [2] it was 6.04%; in assay [3], 2.97%.

For `N=C1NC(c2ccccc2)(c2ccccc2)C(=O)N1C1CCCCC1`, the values for the inhibition in assay [1], in assay [2] and in assay [3] were 3.46%, 3.28% and 1.18%, respectively.

Consider `CCCCCCC(C)c1cc(O)c2c(c1)OC(C)(C)C=C2c1ccncc1` (centres undefined), for which the inhibition is 1.01% in assay [1], -0.62% in assay [2] and 0.58% in assay [3].

Consider `CCCNC(=O)Nc1cc2cc(-c3cccc(CN4CCCCC4)c3)ccc2n2c(C)nnc12`, for which the inhibition was found to be 0.33% in assay [1], 1.3% in assay [2] and 0.91% in assay [3].

Take `COC(=O)c1cc(/C(C)=N/Nc2nc3ccccc3[nH]2)ccc1O`: the inhibition in assay [1] was found to be 4.85%; in assay [2], 5.41%; in assay [3] it was 1.77%.

For `O=[N+]([O-])c1cccc(CNCC2CCN(Cc3ccc(C(F)(F)F)cc3)CC2)c1`, the inhibition in assay [1] stood at 0.44%; in assay [2] it was 5.74%; in assay [3] it was 6.41%.

As for `O=C(CNC(=O)c1ccc(O)cc1)Nc1ccc(-c2cccc(-c3nc4cc(C(F)(F)F)ccc4[nH]3)c2)cc1`, the values for the inhibition in assay [1], in assay [2] and in assay [3] were 8.61%, 8.61% and 8.38%, respectively.

On to `CSc1ccc(CN2CCC(NC(=O)c3ccc(-c4ccc(N(C)C)cc4)s3)CC2)cc1`, for which the inhibition was 1.5% in assay [1], 0.28% in assay [2] and 2.99% in assay [3].

On to `COc1ccc(-c2nonc2NC(=O)c2cccc(Cl)c2)cc1OC`, for which the figures for the inhibition in assay [1], in assay [2] and in assay [3] were 4.3%, 1.03% and 1.34%, respectively.

For `COc1cc(CNCCCNc2cc(=O)c3ccccc3[nH]2)c2c(c1)C(C)CN2C(=O)OC(C)(C)C` (centres undefined), the values for the inhibition in assay [1], in assay [2] and in assay [3] were 9.27%, 10.7% and 4.19%, respectively.
